According to PubChem BioAssay (NCI):
About 83,000 compounds went through this panel and 20% of them were active in at least one assay; those are over-represented in the sample as a whole.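 Percent growth is the endpoint: 0 to 100 indicates growth inhibition (40 means 60% inhibition), 0 means no net growth, and negative values indicate cell death.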 Values without a mark were called inactive. Calls of active or inactive are those of the source. How the source made its calls: active means growth percent below 10; inactive means the rest.

Legend:
Assay in all cases: NCI-60 one-dose screen, 48 h (100 = growth as untreated, 0 = no growth, -100 = all killed)
Details in all cases: 10 µM unless noted
[1] = tested on: MOLT-4 leukemia
[2] = tested on: SR leukemia
[3] = tested on: RPMI-8226 leukemia
[4] = tested on: OVCAR-8 ovarian
[5] = tested on: OVCAR-5 ovarian
[6] = tested on: OVCAR-4 ovarian
[7] = tested on: SK-OV-3 ovarian
[8] = tested on: IGROV1 ovarian
[9] = tested on: OVCAR-3 ovarian
[10] = tested on: HS 578T breast
[11] = tested on: NCI/ADR-RES ovarian
[12] = tested on: T-47D breast
[13] = tested on: BT-549 breast
[14] = tested on: MDA-MB-435 melanoma
[15] = tested on: SW-620 colon
[16] = tested on: MCF7 breast
[17] = tested on: HCT-116 colon
[18] = tested on: HCC-2998 colon
[19] = tested on: KM12 colon

SMILES | growth [1] | growth [2] | growth [3] | growth [4] | growth [5] | growth [6] | growth [7] | growth [8] | growth [9] | growth [10] | growth [11] | growth [12] | growth [13] | growth [14] | growth [15] | growth [16] | growth [17] | growth [18] | growth [19]
Clc1ccc(N2COOC3(OOC2)C2CC4CC(C2)CC3C4)cc1 | 56.9% | 11.2% | 35.6% | 46.6% | 70.4% | 87.1% | 92.9% | -52.9% (active) | 4.41% (active) | 75.9% | -13.3% (active) | 49.1% | 68.7% | 53.1% | 75.3% | 71.7% | 50.4% | 102% | 36%
COc1ccc(-n2c(C)nc3cc(OC)c(OC)cc3c2=O)cc1OC | 97.2% | 95.5% | 104% | 102% | 104% | 101% | 102% | 102% | 106% | 101% | 102% | 91.4% | 102% | 104% | 105% | 91.8% | 98.7% | 109% | 104%
O=C1C2CCC1C(N1CCCC1)CC2 (stereo not given) | 98% | 100% | 98.7% | 96.3% | 101% | 106% | 106% | 96% | 106% | 102% | 102% | 106% | 98% | 96.8% | 99.5% | 94.7% | 102% | 106% | 101%
CCCCCCCC(=O)OCC(=O)[C@]1(O)Cc2c(O)c3c(c(O)c2[C@@H](OC2CC(N)C(O)C(C)O2)C1)C(=O)c1c(OC)cccc1C3=O (stereo not given in full) | -93.1% (active) | -67.1% (active) | -73.6% (active) | -95% (active) | -73.9% (active) | -72.1% (active) | -58.5% (active) | -66.8% (active) | -100% (active) | -59.3% (active) | 50.7% | -69.2% (active) | -84% (active) | -80.5% (active) | -62.5% (active) | -94.4% (active) | -73.4% (active) | -90.1% (active) | -96.2% (active)
O=C1C2C(C(=O)[N]1[Hg][c]1ccccc1)C1(Cl)C(Cl)=C(Cl)C2(Cl)C1(Cl)Cl (stereo not given) | -2.76% (active) | -23.6% (active) | -40.8% (active) | -47.4% (active) | 73% | 5.55% (active) | 62.1% | -39.3% (active) | -85.5% (active) | -14.1% (active) | 40.6% | -36.9% (active) | -89% (active) | -78% (active) | -78.4% (active) | -55.3% (active) | -77.7% (active) | 11.7% | 74.6%
ClCCN(CCCl)c1ccc(/C=N/Nc2ncnc3nc[nH]c23)cc1 | 26.3% | 6.32% (active) | 91.9% | 80% | 124% | 80.3% | 82.6% | 28.3% | 98.5% | 151% | 98.4% | 59.8% | 95% | 79.9% | 77.6% | 42.5% | 78.4% | 94.6% | 96.6%
O=P1(NCCCl)OCCCN1CCCl (stereo not given) | 101% | 91.2% | 105% | 114% | 106% | 112% | 100% | 111% | 107% | 92.7% | 110% | 105% | 104% | 107% | 98% | 101% | 106% | 107% | 103%
CC(C)(N)Cc1ccccc1 | 103% | 100% | 99.9% | 106% | 109% | 112% | 106% | 106% | 112% | 96.6% | 111% | 107% | 101% | 107% | 105% | 99.4% | 101% | 110% | 105%
CN(C)CCCOc1ccc2c(c1)c(C(=O)C(=O)NCCO)cn2Cc1ccccc1 | 111% | 115% | 106% | 98.1% | 108% | 105% | 110% | 99.6% | 108% | 99.6% | 108% | 95.2% | 98.4% | 103% | 105% | 91.5% | 98.7% | 115% | 104%
COc1ccc2c(c1)c(-c1nc(-c3cn(C)c4ncccc34)cs1)cn2CCN1CCOCC1 | 33.5% | 39.1% | 13.3% | 29.2% | 78.2% | 42% | 85.1% | 28.7% | 47.9% | 31.4% | 30.6% | 20% | 54.7% | 72.9% | 55.8% | 13.5% | 34.4% | 95.6% | 22.7%
COc1ccc(/C=C\c2cc(OC)c(OC)c(OC)c2)cc1OCC(=O)Nc1nc2ccc(C(F)(F)F)cc2s1 | 16.3% | 26.5% | 21.2% | 17.5% | 94.1% | 57.4% | 10.8% | 19.3% | -51.8% (active) | -8.14% (active) | -11.8% (active) | 37.7% | 43.1% | -34.9% (active) | 28.3% | 15.1% | 13.8% | 64.7% | 17.9%
CC(=O)C(c1c(O)c2ccccc2oc1=O)c1cc(=O)oc2c1ccc1ccccc12 (stereo not given) | 90.2% | 92.5% | 94% | 99.4% | 99.4% | 101% | 94.6% | 106% | 110% | 91.5% | 99.6% | 84.3% | 87.9% | 103% | 99% | 91.3% | 92.3% | 104% | 109%
CCCCCCCCCCCCCCCCCC1OC[C@@H](COC(=O)O[C@@H](C(=O)O[C@H]2C[C@@]3(O)[C@@H](OC(=O)c4ccccc4)[C@@H]4[C@]5(OC(C)=O)CO[C@@H]5C[C@H](O)[C@@]4(C)C(=O)[C@H](OC(C)=O)C(=C2C)C3(C)C)[C@@H](NC(=O)c2ccccc2)c2ccccc2)O1 (stereo not given in full) | 58.7% | 47.8% | 15.2% | 64.8% | 53.9% | 80.8% | 57.9% | 50.4% | 29.2% | 57.3% | 106% | 51.9% | 55.2% | -41.2% (active) | 45.7% | 24.9% | 23.4% | 56.8% | 28.7%
Nc1ncnc2n[nH]nc12 | 86.4% | 63.1% | 43.1% | 57.8% | 59.3% | 57.6% | 13.1% | 52.2% | 75.1% | 94.7% | 67.7% | 4.78% (active) | 89.8% | 75.1% | 61.5% | 63.2% | 65.1% | 68.7% | 70.4%
CC[C@H](C)[C@H](NC(=O)[C@H]1CCCCN1C)C(=O)N(C)[C@H](C[C@@H](OC(C)=O)c1nc(C(=O)N[C@@H](Cc2ccccc2)C[C@H](C)C(=O)OC)cs1)C(C)C | 4.63% (active) | -7.13% (active) | 27.5% | 16.4% | 58.1% | 51.5% | 41% | 25.9% | -0.916% (active) | 33.8% | -4.28% (active) | 81% | -35.7% (active) | -35.3% (active) | 45.4% | 12.9% | 4.25% (active) | 10.8% | 2.43% (active)
